This is a sample that favours compounds with a hit; in the whole collection about 6.5% have one here.
Abs 340nm: compounds absorbing at 340 nm. compound absorbance at 340 nm, fold over control. fold change at 10 µM. 65,000 tested, under 10 active;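 active = at 10 µM dose, initial 340 nm absorbance at least 2 fold that of control wells; inactive = change under 2 fold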;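 also: initial absorbance extrapolated from kinetic A340 decline of NADH oxidation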
Spn MK inh: inhibitors of Streptococcus pneumoniae mevalonate kinase; purified MK, PK/LDH-coupled NADH absorbance 340 nm; inhibition, % at 10 µM; 65,000 tested, 0.48% active;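 active = ranked among the strongest by inhibition in the single 10 µM screen, a fixed top-ranked set picked for dose follow-up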
Spn PMK inh: blocks S. pneumoniae phosphomevalonate kinase; AID 539; 65,000 tested, 0.49% active; purified PMK, PK/LDH-coupled NADH absorbance 340 nm; inhibition, % at 10 µM;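 active = top-ranked compounds by inhibition in the single 10 µM screen, taking a fixed number of the strongest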;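 also: 0% = full reaction with DMSO carrier and 100% = background rate without enzyme reaction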
NADH coupling: inhibitors of enzymes used to reach an NAD/NADH endpoint. 65,000 tested, 0.02% active. AID 774. coupled PK/LDH NADH assays, four targets. IC50, µM (highest dose often 10 µM), without a hit: at the top dose inhibition;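 active = single-dose screening hits from any of four coupled enzyme assays that gave an IC50 when retested across doses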;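 also: the DPM-DC format reads NADH fluorescence rather than 340 nm absorbance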
Fluor 339 460: intrinsic fluorescence of library compounds, ex339/em460 – biochemical, MLSMR library, data from DPM-DC assay, artefact control, profiling panel; compound autofluorescence, ex339/em460 nm, NADH buffer; active compounds read high; 1 = no-compound wells, NADH background; fluorescence fold increase at 10 µM; 65,000 tested, 5.5% active;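 active = at 10 µM, mean starting fluorescence two-fold or more over control wells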;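 also: signal is the first read of a kinetic run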
Spn DPM-DC inh: blocks S. pneumoniae diphosphomevalonate decarboxylase; calls only at 10 µM; 65,000 tested, 0.49% active; purified DPM-DC, PK/LDH coupled NADH fluorescence;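 active = the 320 compounds with the highest percent inhibition in the single-dose primary screen, excluding strongly autofluorescent ones, cut at about 32% in these data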;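 also: kinetic rate of NADH fluorescence loss reporting ADP formed by the decarboxylase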
* = called active by the depositor; i = inactive; x = no result shown; + = active, no number.

SMILES	Abs 340nm	Spn MK inh	Spn PMK inh	NADH coupling	Fluor 339 460	Spn DPM-DC inh
COc1cc(NC(=O)c2cccs2)c(OC)cc1NC(=O)CCn1nnc2ccccc21	1	8	5	5%	1.1	i
CCCc1cc(NCCCCO)n2c(nc3ccccc32)c1C#N	1	5	10	8%	2.4*	x
Cc1ccc2cc(C#N)c(NCCNC(=O)C3CC3)nc2c1C	1	10	6	14%	3.2*	i
CSc1nnc(-c2ccccc2)o1	1	7	2	3%	1.1	i
Cc1cc(=O)[nH]c(SCc2nc3ncccn3c2Br)n1	1	6	0	4%	2.5*	x
COc1ccc(CCNC(=O)c2cc3c(=O)n4cccc(C)c4nc3n(Cc3ccncc3)c2=N)cc1	1	3	10	4%	1.6	i
COC(=O)/C(=C1/Oc2cc3c(cc2S1)OCO3)C(F)(F)F	1.1	8	13	11%	2.2*	i
Nc1ccc(C(=O)c2ccc3c(c2)OCCO3)cc1N	1.2	6	0	3%	1.1	i
CCCCS(=O)(=O)c1sc2nc(C)cc(C)c2c1N	1.1	8	5	13%	2*	i
CC(=O)c1c(C(C)=O)c(C)n(NC(=O)c2ccncc2)c1C	1	0	9	3%	1.1	i
CNc1oc(-c2ccco2)nc1C#N	1	15	16	16%	4*	x
Cc1ccc(-c2cc(C(=O)N3CCOCC3)c3ccccc3n2)cc1	1.1	0	1	1%	2.1*	x
CCC(=O)N(Cc1ccco1)c1nc(-c2ccccc2)cs1	1	0	27*	9%	1	i
Nc1c2c(nc3ccccc13)N(C1CCCCC1)CC2	1.1	49*	0	25%	2.3*	x
c1ccc2c(c1)CCCN2Cc1nnnn1C1CCCC1	1	2	7	3%	1.1	i
COc1ccc(OC)c(NC(=O)CSc2nnc(Cn3c(=O)sc4ccccc43)n2C)c1	1.1	4	0	1%	1	i
Cc1nc2cc(NC(=O)NCc3ccco3)ccc2n1C	0.97	10	8	39%	1.1	+
Cc1onc(-c2ccccc2Cl)c1C(=O)Nc1ccc(-c2cn3cccnc3n2)cc1	1.1	0	18	9%	5.2*	x
NC(=O)c1nsc(C(=O)N(CC(=O)NCc2ccc3c(c2)OCO3)C2CCCC2)c1N	1	8	x	9%	2.1*	i
COc1ccc(-c2nc(-c3cccs3)c(-c3cccs3)[nH]2)cc1O	1.1	0	5	2%	3*	i
CC1(C)Cc2ccccc2-c2nnc(SCC(=O)N3CCN(c4ccccc4)CC3)n21	1	0	11	4%	1.1	i
CCOC(=O)N1CCC(NC(=O)c2cccn3c(=O)c4cc(Br)ccc4nc23)CC1	1	4	18	7%	2.2*	i
CCCC1=C(C(=O)OCC)C(c2ccc(N(C)C)cc2)n2ncnc2N1 (stereo not drawn)	1	9	13	7%	1.1	i
CCCCC(=O)Nc1ccc(C(=O)NCC(=O)OC)cc1	1	12	6	7%	1.1	i
CCOC(=O)c1nn(-c2ccc3c(c2)CCN3C(C)=O)cc1O	1.1	6	0	3%	2.2*	x
SMILES	Abs 340nm	Spn MK inh	Spn PMK inh	NADH coupling	Fluor 339 460	Spn DPM-DC inh
C=CCc1ccccc1OCCCCN1CCCC1	1	45*	9	6%	1	i
Cc1cccn2c(=O)c3cc(C(=O)NCCN4CCOCC4)n(Cc4ccccc4)c3nc12	1.1	7	11	9%	3.8*	x
COc1ccc(-c2nc(CSCC(=O)N3CCN(C(=O)c4ccco4)CC3)c(C)o2)cc1OC	1.1	4	9	4%	1	i
O=C(CN1CCN(c2ncccn2)CC1)Nc1ccccc1-n1cccc1	0.99	34	0	3%	1	i
CCOC(=O)c1sc(NC(=O)c2ccc(CC)s2)nc1C	1.1	0	3	2%	3.3*	x
Cc1ccc(-c2nc(CN(C)C)cc(CN(C)C)c2O)cc1	1.1	10	6	8%	3.8*	x
Cc1cc(C)c2c(N)c(S(=O)(=O)c3ccccc3)sc2n1	1.1	1	0	3%	1.4	i
Cc1ccc(S(=O)(=O)N(CC(=O)NCc2ccco2)Cc2ccccc2F)cc1	0.99	4	8	3%	1	i
CN(C)C=Nc1ncc2c([nH]c3ccccc32)c1C#N	1.2	2	11	9%	2.1*	i
CCOC(=O)c1[nH]c2ccccc2c1NC(=O)c1ccc(Br)o1	1	54*	0	20%	0.91	i
CCc1cc2c(NCC3CCCO3)ncnc2s1 (stereo not drawn)	1	11	4	5%	1.1	i
O=C(NC1=NCCS1)c1nc(-c2ccccc2)n(-c2ccccc2)n1	1	0	2	1%	1	i
N=c1c(C(=O)NCc2ccco2)cc2c(=O)n3ccccc3nc2n1CCc1ccccc1	1	10	0	5%	2.2*	x
CCN1CCc2c(sc3c2c(NCc2ccco2)nc2nnnn23)C1	1.1	7	9	8%	2.4*	i
O=C(COc1ccc(Cl)cc1)NC1CCSC1=O (stereo not drawn)	1	12	10	7%	1.1	i
COc1cccc(/C=N/n2c(SC)nnc2-c2ccccc2)c1OC	1.1	1	0	1%	2.1*	x
COc1ccc(S(=O)(=O)N(C)CC(=O)N2CCC(C(N)=O)CC2)cc1Cl	1	8	7	5%	1.1	i
COc1ccc(CN2CCN(c3ncccn3)CC2)c(OC)c1	1.1	49*	16	22%	1.1	i
COc1ccccc1NC(=O)CCn1c(=O)sc2ccccc21	1	2	0	1%	1.2	i
COc1cc(C2Nc3ccccc3C(=O)N2c2ccccc2OC)ccc1O (stereo not drawn)	1	2	12	7%	5.1*	x
CN1CCN(CC(=O)N(C)c2nc(-c3ccccc3)cs2)CC1	1	7	5	4%	1.1	i
O=C(c1cccc(S(=O)(=O)N2CCCC2)c1)c1nnc(-c2ccncc2)o1	0.99	9	15	8%	1	i
CCOc1cc(C(=O)NCCOC)ccc1OC	1	7	5	4%	1.1	i

Screening results from PubChem BioAssay.
